Bioassay records as filed in PubChem.
Tau fluor counter: counter-screen for tau fibril formation inhibitors | 280,000 compounds, 0.93% hits | Potency, µM (series often up to 57.7 µM) | tau K18 P301L Alexa594 fluorescence, heparin fibrillization; note: nearly all actives have a fitted effect of over 55% in size
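Human tau K18 P301L (15 uM unlabeled, 0.24 uM Alexa 594-labeled) in 100 mM sodium acetate pH 7 with 20 uM heparin, 6 hr at 37 C. ThT 30 uM added, 1 hr ambient; Alexa 594 FP and total fluorescence read at 555/632 nm.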
TRb SRC2 PPI: disrupts binding of human TR beta to SRC2; TRbeta-SRC2 peptide binding, fluorescence polarization; receptor liganded with 1 µM T3; Potency, µM (doses to about 106 µM), actives largely listed as inhibitors; 280,000 compounds, 0.065% hits; AID 1469; note: nearly all actives have a fitted effect of over 50% in size
Target sequence (P10828 whole entry, looked up): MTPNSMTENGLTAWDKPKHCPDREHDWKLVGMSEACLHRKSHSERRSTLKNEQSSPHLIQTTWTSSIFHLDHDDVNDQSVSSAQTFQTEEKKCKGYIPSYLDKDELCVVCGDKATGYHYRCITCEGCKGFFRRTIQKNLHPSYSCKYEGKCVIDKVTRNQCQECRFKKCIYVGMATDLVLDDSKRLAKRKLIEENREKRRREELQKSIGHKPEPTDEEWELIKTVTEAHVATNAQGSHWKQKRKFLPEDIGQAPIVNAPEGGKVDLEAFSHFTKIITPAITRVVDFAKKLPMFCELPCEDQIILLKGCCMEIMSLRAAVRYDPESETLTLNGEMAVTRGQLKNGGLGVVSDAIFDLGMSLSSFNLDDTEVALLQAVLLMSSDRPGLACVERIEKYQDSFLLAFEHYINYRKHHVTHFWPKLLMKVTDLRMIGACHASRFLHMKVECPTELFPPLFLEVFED
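A fluorescence polarization screen tested compounds at multiple concentrations against complex formation between 0.6 uM TRb ligand-binding domain and 20 nM Texas Red SRC2 peptide, with 1 uM T3 present; readout after 5 hr.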
Tau ThT inhib: tau fibrillization inhibition (ThT binding) | P10636 | recombinant tau K18 P301L (four-repeat tau fragment), heparin-induced fibrillization, ThT fluorescence | Potency, µM (doses to about 57.4 µM), actives largely listed as inhibitors | 270,000 compounds, 2.1% hits; note: nearly all actives have a fitted effect of over 55% in size
Target sequence (P10636 561-689 P618L limits assumed): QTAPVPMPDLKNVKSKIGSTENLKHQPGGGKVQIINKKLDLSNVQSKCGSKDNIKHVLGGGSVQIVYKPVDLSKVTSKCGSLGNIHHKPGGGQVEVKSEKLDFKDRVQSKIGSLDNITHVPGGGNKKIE
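Aggregation was driven by heparin (20 uM final) acting on recombinant tau […] bearing P301L in 100 mM sodium acetate pH 7; fibrils were detected with Thioflavin T.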
Tau FP inhib: tau fibrillization inhibition (FP). K18 P301L tau heparin fibrillization, Alexa594 FP, 6 h. Potency, µM (series often up to 57.7 µM), actives largely listed as inhibitors. 280,000 compounds, 0.39% hits; note: nearly all actives have a fitted effect of over 55% in size
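Quantitative HTS format: compounds meet 15 uM recombinant K18 P301L tau and Alexa 594-tau tracer in 100 mM sodium acetate pH 7; 20 uM heparin triggers fibrillization at 37 C over 6 hr; FP gives the signal.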
TR SRC2 fluor cs: alters Texas Red total fluorescence, flagging assay interference; TRb/SRC2 Texas Red total fluorescence interference; Potency, µM (doses to about 106 µM); 280,000 compounds, 0.29% hits; AID 1479; active = well fitted curve in either direction with a large enough effect; inconclusive = small, poorly fitted or top-dose-only effect
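Flags fluorescent or light-absorbing compounds by total fluorescence, S + 2P, at 555 nm excitation and 632 nm emission. Mixture: 20 nM Texas Red SRC2 peptide, 0.6 uM human TRb LBD, 1 uM T3, 5% DMSO; compound exposure 5 h at ambient temperature.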
RGS12 GoLoco inh: blocks human Gai1 binding to RGS12 GoLoco peptide, red readout. Potency, µM (top dose mostly 61.6 µM), hits mostly inhibitors. Gai1:RGS12 GoLoco peptide FP, rhodamine, 10 min. AID 880. P63096. 230,000 compounds, 0.44% hits; active = well fitted inhibition curve with a large enough effect, not every such curve was filed as active; inactive = no such curve, though single readings can be large or run the other way; note: nearly all actives have a fitted effect of over 30% in size
Hits are given with their value; n = inactive; u = inconclusive; x = no result shown; [ ] = dose if it differs, or a comment. Hits are enriched below; roughly 3.2% of the tested compounds scored in any of these assays. Unless noted, calls come from the whole dose curve; as a rule, active = well fitted curve in the direction sought with a large enough effect; inconclusive = small, poorly fitted or top-dose-only effect, or another doubt; inactive = no such curve, though single readings can be large; an effect the other way counts as inactive or inconclusive.

SMILES | Tau fluor counter | TRb SRC2 PPI | Tau ThT inhib | Tau FP inhib | TR SRC2 fluor cs | RGS12 GoLoco inh
CC(=O)c1cccc2c(O)c(C3=Nc4ccccc4C3=O)[nH]c12 | u | n | 3.5µM | u | n | n
CCCc1cc(=O)[nH]c(SC(CC)C(=O)Nc2ccccc2C#N)n1 (stereo not drawn) | n | n | n | n | n | n
CCN(CC)C(=O)c1sc2c(c1C)c(=O)n(-c1ccc(Cl)c(Cl)c1)c(=O)n2Cc1cc(=O)n2c(C)cccc2n1 | n | n | n | n | n | x
Cc1ccccc1N/N=C/c1sc(=O)n(Cc2cccc(C(=O)O)c2)c1Cl | u | n | 28.2µM | n | n | n
Cc1ccccc1CNC(=O)Cn1c(=O)c2cccn2c2cccnc21 | n | n | n | n | n | x
Nc1cccc(OCc2nc(N)nc(N)c2-c2ccc(Cl)cc2)c1 | x | x | x | x | x | n[14.2 µM]
O=C(CN1c2ccccc2Sc2ccccc21)NNC(=S)Nc1ccc(Cl)cc1Cl | 10µM[quencher] | n | u | n | n | n
C=C1c2cccc(O)c2C(O)=C2C(=O)[C@]3(O)C(O)=C(C(N)=O)C(=O)[C@@H](N(C)C)[C@@H]3[C@@H](O)[C@H]12 | u | n | u | u | 31.6µM[quencher] | n
C(=N\c1c(-c2ccccc2)nc2n1CCS2)/c1ccccc1 | u | n | 22.4µM | u | n | n
COc1ccccc1NS(=O)(=O)c1cc([N+](=O)[O-])ccc1N/N=C/c1sc(N2CCOCC2)nc1-c1ccccc1 | u | n | u | n | n | n
CCCC1c2c(ccc3ccccc23)Oc2ccc3ccccc3c21 | x | x | x | x | x | n[14.2 µM]
CCN(CC)CCNC(=O)c1cc2c(=O)[nH]c3ccc(C)cc3c2s1 | n | n | n | n | n | x
O=C(/C=C/c1cccc([N+](=O)[O-])c1)Nc1cccc(NC(=O)c2cccs2)c1 | 12.6µM[quencher] | n | u | u | n | n
COc1cc(OC)cc(-c2nnc3n2N=C(c2ccc(OC)c(OC)c2)CS3)c1 | x | n | x | x | n | x
O=C(Oc1cc(Cl)ccc1Cl)c1ccc(N2CCOCC2)c([N+](=O)[O-])c1 | u | n | 15.8µM | n | n | n
COC(=O)\C(C(C)=O)=C(/C=C/C=C/C=C/N(C)C)N(C)C | n | n | 16µM | u | n | n
O=[N+]([O-])c1ccc(C2Nc3cccc4cccc(c34)N2)cc1 | 12.6µM[quencher] | n | 14.1µM | u | n | n
O=[N+]([O-])c1ccc(Oc2cccc3cccnc23)c([N+](=O)[O-])c1 | 15.8µM[quencher] | n | 8.91µM | n | n | n
CCOC(=O)CNc1ccc2c(c1)OCO2 | n | n | 32µM | u | n | n
COC(=O)C1=C(C(=O)OC)[C@@H]2N(C)c3ccccc3[C@@]23C[C@@H](C(=O)OC)N(S(=O)(=O)c2ccc(C#N)cc2)C3=N1 | n[11.6 µM] | n[11.2 µM] | n[11.5 µM] | n[11.6 µM] | n[11.2 µM] | n[14.2 µM]
Fc1cccc2sc(Nc3nnc(-c4ccco4)o3)nc12 | n | n | 13µM | n | n | n
CCc1cccc(NC(=O)Cn2c(=O)ccc3cc(S(=O)(=O)N4CCC(C)CC4)ccc32)c1 | n | n | n | u | n | x
Cc1ccc(NNS(=O)(=O)c2ccc(C)cc2)cc1 | n | n | 20µM | u | n | n
CCOc1ccc(NC(=O)c2cc(S(=O)(=O)N3CCCCCC3)cn2C)cc1 | n | n | n | n | n | x
C=CCn1c(SCC(=O)NCCCC)nc2scc(-c3ccco3)c2c1=O | n | n | u | n | n | n
SMILES | Tau fluor counter | TRb SRC2 PPI | Tau ThT inhib | Tau FP inhib | TR SRC2 fluor cs | RGS12 GoLoco inh
CCOC(=O)C1(C)C=C(Nc2cccc(OC)c2)C(=O)N1c1ccccc1 (stereo not drawn) | n | n | u | n | n | n
CN1CCc2c(sc3c2C(=O)NC(c2ccccn2)N3)C1 (stereo not drawn) | n | 10µM | n | u | 44.7µM[fluorescent] | 28.2µM
O=C(O)CCNc1cc2ccccc2cc1C(=O)O | n | n | 16µM | u | n | n
O=Cc1ccc(Cl)cc1 | x | n | x | x | n | n
O=C1C(NS(=O)(=O)c2ccc(Cl)cc2)=C(N2CCCCC2)C(=O)c2ccccc21 | u | n | 16µM | u | n | n
CSc1ccc(CNC(=O)Cn2nc(N3CCN(c4ccccc4)CC3)ccc2=O)cc1 | n | n | n | n | n | x
O=C(NCc1ccccc1Cl)c1c2c(nc3ccccc13)C(=O)N(C1CCCCC1)C2 | n | n | n | n | n | x
O=C1CC(Nc2ccc(N3CCOCC3)cc2)C(=O)N1c1ccccc1F (stereo not drawn) | n | n | 14µM | n | n | n
COc1cc(Nc2ccccn2)cc(C(=O)Nc2cccc(C(F)(F)F)c2)c1 | 14µM[quencher] | n | n | n | n | n
O=C1CSC(=NC2CCCCC2)N1 | n | n | 22µM | u | n | n
COc1cccc(-c2ccc3c(N)c(C(=O)c4ccc(Cl)cc4)sc3n2)c1 | 2.8µM[quencher] | n | 4.5µM | u | n | x
COc1ccc2ccccc2c1/C=N/N1C(=O)CSC1=S | n | n | 11µM | n | n | n
O=C(O)CCNS(=O)(=O)c1ccc2ccccc2c1 | n | n | n | n | n | n
CSc1ccc(-c2nc3cnccn3c2Nc2ccc3c(c2)OCO3)cc1 | u | n | u | u | n | n
Nc1ncnc2c1ncn2C[C@@H](O)C(=O)O | x | x | x | x | x | n[14.2 µM]
Fc1c(F)c(C(F)(F)F)c(F)c(F)c1N/N=C\c1cccs1 | 7.9µM[quencher] | n | n | n | n | n
CC(=O)OCCN(C)c1cc(SC(C)C)c2nonc2c1[N+](=O)[O-] | u | n | 14µM | n | n | n
O=[N+]([O-])c1cccc(C2Nc3cccc4cccc(c34)N2)c1 | u | n | u | n | n | n
